Screens from PubChem BioAssay.
Most compounds without a hit are left out; they make up all but 6% or so of the library.
DRD3 agonist: D3 dopamine receptor (human) agonism. P35462. D3R DiscoveRx beta-arrestin cells, luminescence, 90 min. max activation, %. 410,000 tested, 0.58% active. AID 652048; in the data active = max activation above about 30%; note: 0% is about no effect
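Agonist mode: compounds and dopamine controls were applied to plated cells for 90 min at 37 degrees C after an overnight attachment at 1500 cells/well. Luminescent read-out followed 30 - 60 minutes at room temperature with DiscoveRx detection reagent.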
D1 PAM: human D1 dopamine receptor positive modulation; P21728; HEK293 TREx D1 cells, calcium flux, dopamine EC20 potentiation; potentiation, % at 10 µM; 360,000 tested, 0.036% active; in the data active = potentiation above about 30%; note: 0% is about no effect
Target sequence (P21728 whole entry, looked up): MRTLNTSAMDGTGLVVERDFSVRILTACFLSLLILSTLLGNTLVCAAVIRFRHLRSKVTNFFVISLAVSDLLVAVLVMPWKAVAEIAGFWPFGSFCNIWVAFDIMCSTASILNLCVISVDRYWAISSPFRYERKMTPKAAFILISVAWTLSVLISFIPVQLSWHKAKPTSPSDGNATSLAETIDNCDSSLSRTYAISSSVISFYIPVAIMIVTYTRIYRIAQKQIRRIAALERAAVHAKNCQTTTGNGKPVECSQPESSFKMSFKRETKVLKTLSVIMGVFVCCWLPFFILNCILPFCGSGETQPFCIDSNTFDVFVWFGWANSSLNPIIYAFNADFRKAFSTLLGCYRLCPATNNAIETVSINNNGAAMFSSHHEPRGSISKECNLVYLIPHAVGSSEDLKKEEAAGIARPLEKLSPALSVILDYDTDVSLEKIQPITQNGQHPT
D1 ag: human D1 receptor agonism; HEK293 T-REx D1 cells, calcium flux, agonist mode; activation, % at 2 µM; 360,000 tested, 1% active; in the data active = activation above about 30%; note: 0% is about no effect
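Inducible HEK293 T-REx D1 cells, force-coupled to calcium signalling, were plated at 4000 cells/well with tetracycline and held overnight at 30 C. After no-wash calcium dye loading, compound-evoked calcium rise over 180 s flagged agonists.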
D3 antag: antagonists of human D3 dopamine receptor | P35462 | D3R cells, DiscoveRx beta-arrestin luminescence, antagonist mode; hits give low values | max response, negative = inhibition, % | 360,000 tested, 2.5% active | AID 652054; in the data active = max response below about -50%; inconclusive = no clear call, values can overlap the other calls; note: % is set by controls: 0 for no effect and ±100 for the full control effect
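Cells expressing the human receptor were seeded at 1500 cells/well, incubated overnight at 37 degrees C in 5% CO2, then exposed to library compounds with dopamine controls for 90 minutes at 37 degrees C before luminescent detection.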
D1 antag: blocks dopamine activation of the human D1 receptor. HEK293 TREx D1 cells, calcium flux, dopamine EC80; hits give low values. P21728. activity change, negative = inhibition, % at 10 µM. 360,000 tested, 3.2% active; in the data active = activity change below about -30%; note: % is set by controls: 0 for no effect and ±100 for the full control effect
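Tetracycline-induced HEK293 Trex D1 cells, force-coupled to calcium, dye-loaded; compounds added and read 180 s, then EC80 dopamine added and calcium flux tracked kinetically another 180 s.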
Active calls of the source: *; ? = inconclusive; . = not tested or not shown.

SMILES	DRD3 agonist	D1 PAM	D1 ag	D3 antag	D1 antag
N#Cc1c(C(F)(F)F)cc(-c2cccs2)nc1SCC(=O)Nc1cccc(Br)c1	-10.2	4.2	184.0*	.	-15.6
CSc1ccc(NC(=O)NCCCN2CCN(c3ccccc3F)CC2)cc1	6.3	-4.0	37.0*	-20.4	-72.9*
CC(=O)c1ccc(OCc2cc(C(=O)N3CCOCC3)no2)cc1	-8.3	2.4	3.7	5.8	3.4
O=C(Nc1ccc2c(c1)OCO2)C1CC(=O)N(CCc2ccccc2)C1 (stereo not drawn)	4.2	-6.3	-1.5	0.4	-37.6*
Cc1ccc2nc(-c3cccc(SC4CCCCC4)c3)c(NCc3ccccc3)n2c1	5.1	.	.	58.0	.
COc1ccccc1N1CCN(C(=O)Cn2ncc3c2-c2cc(C)ccc2OC3)CC1	8.2	-4.0	4.2	.	16.4
CN(C)CC/C=C1/c2ccc(F)cc2Sc2ccc(Cl)cc21	-10.0	.	.	-83.9*	.
CCN(CC)CCCNC(=O)c1nn(C)c2c1CSc1ccccc1-2	-18.4	0.4	1.3	.	-2.0
O=S(=O)(c1ccc2c(c1)OCCO2)N1CCN(S(=O)(=O)c2ccccc2OC(F)(F)F)CC1	.	-3.4	6.7	.	-24.7
COc1cccc(OC)c1OCCNCC1COc2ccccc2O1 (stereo not drawn)	-84.0	.	.	-93.7*	.
COCCCNC(=S)N1CCN(c2nc(-c3ccc(Cl)cc3)cs2)CC1	-4.7	.	.	-0.9	.
O=C(NCC(c1cccnc1)N1CCN(Cc2ccccc2)CC1)C(=O)Nc1cccc(Cl)c1 (stereo not drawn)	-0.2	-2.9	0.5	.	-3.3
CCOP(=O)(OCC)c1nc(-c2ccc(Br)cc2)oc1N1CCCCC1	3.5	-9.0	4.2	8.7	-45.0*
O=C(NC(=S)Nc1cc(C(F)(F)F)ccc1Cl)c1ccccc1	-10.2	0.7	1.7	?	-7.5
Cc1c(C(=O)N2CCN(Cc3cccs3)CC2)oc2ccccc12	-24.0	3.3	1.5	-79.4*	-24.3
Cc1ccc(Cn2c(=O)n(CCc3ccccc3)c(=O)c3sc4ccccc4c32)cc1	1.2	-1.9	2.1	.	-5.0
COc1ccc(S(=O)(=O)N2CCN(C(=O)Nc3ccccc3OC)CC2)cc1	5.1	9.3	3.1	7.2	-37.4*
COc1cc(F)cc(-c2ccc3c(c2)c(-c2cccs2)c(-c2cc(OC)cc(OC)c2)n3C)c1	-10.1	-5.8	42.3*	3.6	.
CC1(C(=O)NC(=S)NNC(=O)c2ccncc2)CCCCC1	11.7	-2.1	43.3*	0.8	-18.4
Cc1ccc(Cc2c(-c3ccc(F)cc3)nc3cc(C)ccn23)cc1	-12.3	.	.	-68.5*	.
Cc1cc(NC(=O)CCc2ccc(C)o2)no1	-11.3	-8.8	1.4	-13.6	-41.8*
Cc1ccc(C(=O)Nc2ccc3oc(-c4cc(Br)ccc4Cl)nc3c2)cc1	-3.6	-0.4	0.8	.	0.4
OC(CC#CCN1CCCC1)(c1ccccc1)c1ccccc1	-22.5	-5.8	1.3	-4.1	9.3
CC1=C(C(=O)N2CCCCCC2)CC(CC(=O)NCCCCc2ccccc2)C(=O)N1Cc1ccccc1 (stereo not drawn)	8.9	.	.	5.0	.
COc1ccc(C(=O)N2CCC(C(=O)NC3CC3)CC2)cc1	5.2	-2.7	1.5	0.4	-14.4
SMILES	DRD3 agonist	D1 PAM	D1 ag	D3 antag	D1 antag
C[C@H]1[C@H](c2ccccc2)C[C@@H](C(=O)O)C1(C)C	31.8*	-11.3	1.9	-17.3	-15.6
Cc1ccccc1C1C(C#N)=C2N=C(N)c3c(sc4c3CCCCC4)N2C2=C1C(=O)CC(C)(C)C2 (stereo not drawn)	-8.2	1.1	2.3	-60.8*	21.2
CC(C)CCOc1ncnc2c1sc1nc3c(cc12)CSC(C)(C)C3	1.7	-3.5	0.9	1.8	2.0
Cc1ccc2c(=O)cc(C(=O)Nc3sc4c(c3C(=O)NCc3cccnc3)CCCC4)oc2c1C	-10.2	-0.8	8.5	.	-7.8
O=C(CSc1nc(C(F)(F)F)cc(=O)[nH]1)N1CCCCCC1	3.5	-6.8	0.9	-2.2	-11.2
Cc1ccccc1-c1nn2c(=O)cc(CN3CCN(S(=O)(=O)c4ccc(Cl)cc4)CC3)nc2s1	-17.0	-6.4	-0.6	.	-30.3*
Cn1cnc2c(=O)oc3ccc(S(=O)(=O)Nc4ccc(F)cc4)cc3c21	-7.9	-1.6	1.4	.	-5.7
CC(=O)NC1CC2CCCC(C1)N2Cc1ccc(C)cc1 (stereo not drawn)	-7.2	-3.5	2.2	-113.1*	-7.4
COc1cc(C(=O)NCc2nc3cccnc3n2Cc2ccc(C)cc2)cc(OC)c1OC	5.5	-3.7	0.3	.	7.2
CC(=O)Cc1nsc(NC(=O)c2ccc(-c3cc(C(F)(F)F)ccc3Cl)o2)n1	6.3	-3.8	2.3	-25.1	-32.6*
COC(=O)c1ccccc1NC(=O)c1ccc2c(Cl)c3c(nc2c1)CCCC3	6.4	-3.1	1.8	.	7.7
Cc1ccc(C(=O)OCC(=O)Nc2cc(S(=O)(=O)N3CCOCC3)ccc2C)cc1	-2.8	-5.0	2.5	4.1	3.3
COc1ccc(-c2noc(CC(=O)Nc3ccc(F)cc3F)n2)cc1	-3.0	-5.3	7.1	.	-6.3
Cc1ccc(OCCn2c(-c3ccc(Cl)cc3)nc3ccccc3c2=O)c(C)c1	-2.7	0.2	1.4	.	5.8
COc1ccc(N=Cc2c[nH][nH]c2=O)cc1	-0.6	-3.2	0.5	0.4	-33.2*
O=C1CCCCC(=O)[C@H](O)C[C@H](COCc2ccccc2)O1	90.9*	.	.	0.0	.
CC1CN(C(=S)Nc2ccc(F)cc2F)CC(C)O1 (stereo not drawn)	4.0	4.9	-0.4	11.6	1.5
Cc1ccc(C)c(OCCn2cc(C(=O)O)c3ccccc32)c1	-8.7	-10.6	4.1	?	-39.9*
Cc1ccccc1C(=O)N1CCC(C(=O)Nc2cccc(F)c2)CC1	0.2	1.4	6.3	3.1	19.2
COc1ccc(CCC(=O)NC2CC(=O)N(c3ccc(C)cc3)C2)cc1 (stereo not drawn)	70.8*	-2.9	-1.0	.	.
COc1ccc2c(CN3CCN(Cc4ccccc4)CC3)cc(=O)oc2c1	-20.0	.	.	-68.1*	.
CCOc1ccc(NC(=O)CN(C)C(=O)c2ccc(N3CCCC3)c([N+](=O)[O-])c2)cc1OCC	-6.2	-15.5	0.5	-59.7*	-20.3
COc1ccc(/C=C/C(=O)Nc2nc(-c3cccs3)ns2)cc1	5.0	-1.1	1.8	.	8.9
CC1CCN(CCOCCOc2ccccc2-c2ccccc2)CC1	-19.5	-3.8	11.9	-82.2*	-12.0
COCCn1c(SCC(=O)c2ccc(C)cc2)nc2cc(C(=O)NC3CCCC3)ccc2c1=O	-3.2	-2.7	1.9	.	37.3
C=CCOC(=O)C(=O)/C=C/c1c(C)n(C)n(-c2ccccc2)c1=O	-16.7	1.4	-4.3	0.0	-40.3*
N#C/C(=C\c1ccccc1)C(=O)NC(=O)Oc1ccccc1	-3.7	-0.5	-0.1	0.0	-3.2
NC(=O)c1ccc(N2CCN(c3ccccc3F)CC2)c([N+](=O)[O-])c1	0.7	0.3	4.8	-11.6	-18.6
O=C(OCc1ccco1)c1ccc2c(c1)N(Cc1ccc([N+](=O)[O-])cc1)C(=O)c1ccccc1S2	-9.7	4.3	3.9	.	5.4
CCN(CC)CCCNC(=O)c1ccc2c3n(nc2c1)-c1ccc(Cl)cc1CO3	-65.7	-1.9	0.5	-116.4*	0.8
